Source: PubChem (Johns Hopkins Ion Channel Center)
Hits are enriched below; roughly 1.6% of the tested compounds scored in any of these assays.
KCNQ2 inh = blocks the rat KCNQ2 potassium channel | O88943 | AID 2156 | 310,000 compounds, 1.1% hits | CHO-K1 KCNQ2, FluxOR thallium flux, 20 min; active compounds read low | B-score at 10 µM;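 active means fluorescence ratio B-score at most minus 3 library SDs, with starting brightness B-score within 2 library SDs, cut at about -5.5 in these data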
Target sequence (O88943 whole entry, looked up): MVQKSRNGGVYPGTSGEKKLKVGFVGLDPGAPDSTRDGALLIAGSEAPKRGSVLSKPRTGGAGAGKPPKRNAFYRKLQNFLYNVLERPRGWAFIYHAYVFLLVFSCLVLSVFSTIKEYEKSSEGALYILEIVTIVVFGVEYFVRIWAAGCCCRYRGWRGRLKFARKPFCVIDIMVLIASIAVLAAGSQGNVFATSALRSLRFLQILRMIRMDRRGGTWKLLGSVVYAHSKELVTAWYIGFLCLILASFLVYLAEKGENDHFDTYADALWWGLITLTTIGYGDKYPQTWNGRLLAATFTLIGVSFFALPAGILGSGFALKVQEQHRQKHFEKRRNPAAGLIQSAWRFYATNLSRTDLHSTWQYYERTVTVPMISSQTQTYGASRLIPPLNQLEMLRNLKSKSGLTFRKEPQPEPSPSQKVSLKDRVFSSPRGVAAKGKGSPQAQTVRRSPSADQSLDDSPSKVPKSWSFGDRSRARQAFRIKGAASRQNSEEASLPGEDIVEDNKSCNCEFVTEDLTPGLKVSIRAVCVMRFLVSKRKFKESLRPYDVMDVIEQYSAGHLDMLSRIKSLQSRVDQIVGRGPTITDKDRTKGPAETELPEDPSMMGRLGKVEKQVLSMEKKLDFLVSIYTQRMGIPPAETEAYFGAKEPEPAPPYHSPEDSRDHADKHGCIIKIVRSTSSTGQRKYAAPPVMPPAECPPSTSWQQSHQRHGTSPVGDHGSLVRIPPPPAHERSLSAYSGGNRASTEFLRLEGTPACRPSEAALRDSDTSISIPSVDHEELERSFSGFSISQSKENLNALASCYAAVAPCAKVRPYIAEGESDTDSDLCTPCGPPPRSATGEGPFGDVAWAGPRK
KCNQ2 enhance = enhances the rat KCNQ2 potassium channel. B-score at 10 µM. CHO-K1 KCNQ2, FluxOR thallium flux fluorescence; active compounds read high. 310,000 compounds, 0.54% hits. O88943;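 active means fluorescence ratio B-score at least 3 SD of library B-scores, with initial fluorescence B-score within 3 of them, cut at about 5.3 in these data; same plate scores as AID 2156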;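 further: B-score of peak minus minimum over baseline fluorescence ratio after K+ and Tl+ stimulus; positive B-score means potentiation of KCNQ2 with more thallium influx and brighter signal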
* marks the source's active call; other numbers are inactive results.

Results for Cc1ccc(S(=O)(=O)N2CCC(=O)N(C(COCc3ccc(Cl)c(Cl)c3)Cc3ccccc3)CC2)cc1 (configuration not stated) ?
KCNQ2 inh: inactive

Results for O=C1NC2(CCCCCCC2)C(=O)N1Cc1ccc(F)cc1 ?
KCNQ2 inh: inactive

Results for NC(=O)C1CCN(C(=O)c2ccc(OCC(=O)Nc3cccc(C(F)(F)F)c3)cc2)CC1 ?
KCNQ2 inh: inactive

How did COc1cccc(-c2nc(-c3ccccc3)c(-c3ccccc3)[nH]2)c1OCC(=O)O do in these assays?
KCNQ2 inh: inactive

Results for N#C/C(=C\c1cccc(O)c1)C(=O)N1CCCCC1 ?
KCNQ2 inh: inactive

Results for O=C(Nc1cccnc1)c1cc(-c2ccc(Br)cc2)nc2ccccc12 ?
KCNQ2 inh: -6.28*; KCNQ2 enhance: -6.28

How did COc1ccc(CN(CCC(c2ccc(F)cc2)C2CCOC(C)(C)C2)C(=O)c2ccco2)cc1 (configuration not stated) do in these assays?
KCNQ2 inh: -5.78*; KCNQ2 enhance: -5.78

Results for CN(C)C(=O)Cn1c(SCC(=O)NCc2ccc3c(c2)OCO3)nc2ccccc21 ?
KCNQ2 inh: inactive; KCNQ2 enhance: 0.03

Results for Cc1ccc(/C=C/C(=O)c2ccccc2O)cc1 ?
KCNQ2 inh: inactive

How did O=C(NN=C1c2ccccc2-c2ccccc21)c1cccc(Br)c1 do in these assays?
KCNQ2 inh: inactive; KCNQ2 enhance: 17.1*

What do the screens show for `Cc1ccccc1-n1nc2c(c1NC(=O)c1cc3ccccc3o1)CS(=O)(=O)C2`?
KCNQ2 inh: -7.63*; KCNQ2 enhance: -7.63

Results for CCc1cc2cc(C(=O)Nc3ccc(F)cc3)sc2s1 ?
KCNQ2 inh: inactive; KCNQ2 enhance: 1.84

Results for CCOC(=O)c1[nH]c2ccc(C)cc2c1N ?
KCNQ2 inh: inactive; KCNQ2 enhance: 0.19

How did Cc1ccc2oc(=O)c3cnn(CC(=O)NCCN4CCOCC4)c3c2c1 do in these assays?
KCNQ2 inh: inactive; KCNQ2 enhance: 1.46

Results for O=C(COc1ccc2ccccc2c1)NNC(=O)Nc1ccccc1F ?
KCNQ2 inh: inactive

How did Cn1c(SCC(=O)N2c3ccccc3CCc3ccccc32)nnc1-c1ccc(O)cc1 do in these assays?
KCNQ2 inh: -5.77*; KCNQ2 enhance: -5.77

What do the screens show for `CC(Sc1cccc[n+]1[O-])c1ccccc1` (configuration not stated)?
KCNQ2 inh: inactive; KCNQ2 enhance: 0.76

What do the screens show for `CCOC(=O)N/N=C/c1ccc(F)cc1F`?
KCNQ2 inh: inactive; KCNQ2 enhance: 0.03

How did COc1ccc(/C=C/C(=O)C2(O)CCCCC2)cc1 do in these assays?
KCNQ2 inh: inactive

Results for O=C1CCCC(O)=C1C(C#Cc1ccccc1)C1=C(O)CCCC1=O ?
KCNQ2 inh: -6.46*; KCNQ2 enhance: -6.46

Results for c1ccc2c(c1)nc(NCc1ccc3c(c1)OCO3)n2CCN1CCOCC1 ?
KCNQ2 inh: inactive

What do the screens show for `Cc1cccc(C)c1N(CC(=O)N(C)Cc1ccccc1)S(C)(=O)=O`?
KCNQ2 inh: inactive

How did COc1ccc(OC)c(CCNC(=O)Cn2sc3nc(C)cc(C)c3c2=O)c1 do in these assays?
KCNQ2 inh: -9.32*; KCNQ2 enhance: -9.32

How did Cc1nnnn1/C(=C\c1ccccc1)C(=O)OCC(=O)NC1CCCCC1 do in these assays?
KCNQ2 inh: -5.97*; KCNQ2 enhance: -5.97

Results for CCCC[C@@H]1C[C@H]1[C@@H](NC(=O)c1cccs1)c1ccc(Cl)cc1 ?
KCNQ2 inh: -7.97*; KCNQ2 enhance: -7.97

What do the screens show for `COc1ccc(Oc2ccc(C(F)(F)F)cc2NC(=O)c2ccc(F)cc2)cc1`?
KCNQ2 inh: inactive

How did C=CCn1cnc2c(c1=O)c1nc3ccccc3nc1n2/N=C/c1cc(OC)c(OC)c(OC)c1 do in these assays?
KCNQ2 inh: -7.86*; KCNQ2 enhance: -7.86

Results for CN1/C(=C\C=O)C(C)(C)c2ccccc21 ?
KCNQ2 inh: inactive; KCNQ2 enhance: 1.51

What do the screens show for `COc1ccc(-c2nc(CS(=O)(=O)CC(=O)NCc3cccc(OC)c3OC)c(C)o2)cc1`?
KCNQ2 inh: inactive

Results for COc1ccc(-c2cc(C3CCN(C(=O)OC(C)(C)C)CC3)[nH]n2)cc1 ?
KCNQ2 inh: inactive

What do the screens show for `Cc1ccc(-c2csc3nc[nH]c(=S)c23)cc1`?
KCNQ2 inh: inactive; KCNQ2 enhance: 13.6*

How did Cc1ccc(Cl)cc1N1CCN(C(=O)CCCn2c(=O)c3cccn3c3cccnc32)CC1 do in these assays?
KCNQ2 inh: inactive

How did CN1CCN(c2ccc(Cl)cc2NC(=O)/C=C/c2cccc(F)c2)CC1 do in these assays?
KCNQ2 inh: -6.54*; KCNQ2 enhance: -6.54

Results for CS(=O)(=O)N(CC(=O)Nc1ccc(F)cc1F)C1CCCCC1 ?
KCNQ2 inh: inactive; KCNQ2 enhance: 0.06

How did O=C(c1cccc(F)c1)N1CCC(c2nc3ccccc3s2)CC1 do in these assays?
KCNQ2 inh: inactive; KCNQ2 enhance: 0.82

How did Cc1csc(N2CCCC2c2nc3cc(Cl)c(N4CCCCC4)cc3n2CCCO)n1 (configuration not stated) do in these assays?
KCNQ2 inh: inactive; KCNQ2 enhance: 2.37

How did O=S(=O)(Nc1ccc(Cc2ccncc2)cc1)c1cccs1 do in these assays?
KCNQ2 inh: inactive; KCNQ2 enhance: 0.96

How did O=C(COC(=O)c1cccc(S(=O)(=O)N2CCCC2)c1)Nc1ccccc1 do in these assays?
KCNQ2 inh: inactive; KCNQ2 enhance: 1.61

Results for O=C(NCc1cccnc1)/C(=C\c1ccc(-c2ccc(Br)cc2)o1)S(=O)(=O)c1ccccc1 ?
KCNQ2 inh: inactive

What do the screens show for `CC(NC(=O)CCl)c1ccc(Cl)c(Cl)c1` (configuration not stated)?
KCNQ2 inh: inactive; KCNQ2 enhance: 2.43

What do the screens show for `CC1CC1C(=O)NCCc1ccc(Cl)cc1` (configuration not stated)?
KCNQ2 inh: inactive; KCNQ2 enhance: 0.51

How did COc1nc(SC)nc(Cl)c1Cc1ccc(OC(C)C)cc1 do in these assays?
KCNQ2 inh: inactive

Results for CCCn1c(/C=C/c2ccccc2)nc2ccccc21 ?
KCNQ2 inh: -6.13*; KCNQ2 enhance: -6.13

How did Cc1cc(C)nc(NS(=O)(=O)c2ccc(NC(=O)c3ccc(N4C(=O)CCC4=O)cc3)cc2)n1 do in these assays?
KCNQ2 inh: inactive; KCNQ2 enhance: 0.01

How did COc1ccc(C(C)=O)cc1CSc1nc2ccccc2c(=O)n1-c1cccc(C)c1 do in these assays?
KCNQ2 inh: -6.66*; KCNQ2 enhance: -6.66

Results for Cc1ccc(S(=O)(=O)Nc2cccc3ncccc23)s1 ?
KCNQ2 inh: inactive; KCNQ2 enhance: 5.98*

What do the screens show for `O=C(NC(=S)Nc1nc(-c2cccc3ccccc23)cs1)c1cc2ccccc2o1`?
KCNQ2 inh: inactive; KCNQ2 enhance: 8.25*

How did O=C(NCc1cccnc1)/C(=C/c1ccc(-c2ccc(Cl)cc2)o1)S(=O)(=O)c1ccccc1 do in these assays?
KCNQ2 inh: -6.15*; KCNQ2 enhance: -6.15

What do the screens show for `CC(=O)Nc1c2c(nn1-c1ccccc1)CSC2`?
KCNQ2 inh: inactive; KCNQ2 enhance: 0.7

How did N#Cc1ccc(COC(=O)c2ccc(N3CCCC3)c([N+](=O)[O-])c2)cc1 do in these assays?
KCNQ2 inh: -6.81*; KCNQ2 enhance: -6.81

Results for Cc1ccc(-c2csc(NC(=O)CCNC(=O)c3ccco3)n2)cc1 ?
KCNQ2 inh: inactive

What do the screens show for `Cc1sc2nc(SCC(N)=O)n(-c3ccccc3)c(=O)c2c1C`?
KCNQ2 inh: inactive

How did CCOc1ccccc1C(=O)Nc1cc(OC)ccc1OC do in these assays?
KCNQ2 inh: inactive

Results for Cc1ccc(-c2ccc(/C=N/NC(=O)Cc3nnc(N)s3)o2)cc1Cl ?
KCNQ2 inh: inactive
